Screening data from PubChem BioAssay.
This is a sample that favours compounds with a hit; in the whole collection about 11% have one here.
IMPase Li inh: qHTS Assay for Identifying the Cell-Membrane Permeable IMPase Inhibitors: Potentiation with Lithium. CHO-M1 cells, IP1 TR-FRET (IP-One), carbachol + lithium. Potency, µM (top dose mostly 59.4 µM), inactives show top-dose activity, negative = IMPase inhibition, actives largely listed as inhibitors. hit rate 0.35% among 210,000. AID 1457, 2008; active means well fitted curve in the direction sought with a large enough effect; inconclusive means small, poorly fitted or top-dose-only effect, or another doubt; inactive means no such curve, though single readings can be large; an effect the other way counts as inactive or inconclusive;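 further: IP1 builds up when IMPase is blocked and the TR-FRET signal falls; potency means the concentration at half of the fitted maximal effect; plate controls were basal vehicle for no effect and high inhibitor control for full effect; nearly all actives have a fitted effect of over 50% in size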
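Lithium-sensitised IP1 accumulation assay; M1-expressing CHO cells treated 30 min at 37C with compound. Competitive antibody detection by time-resolved FRET followed a 10 min room-temperature lysis step.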
HPGD block: qHTS Assay for Inhibitors of HPGD (15-Hydroxyprostaglandin Dehydrogenase); purified HPGD, NADH fluorescence kinetic, PGE2 substrate; Potency, µM, without a hit: at the top dose activity change, negative = inhibition, actives largely listed as inhibitors; hit rate 4.3% among 150,000; 15-hydroxyprostaglandin dehydrogenase [NAD(+)] (Homo sapiens), P15428; further: potency means the concentration at half of the fitted maximal effect
Target sequence (P15428 whole entry, looked up): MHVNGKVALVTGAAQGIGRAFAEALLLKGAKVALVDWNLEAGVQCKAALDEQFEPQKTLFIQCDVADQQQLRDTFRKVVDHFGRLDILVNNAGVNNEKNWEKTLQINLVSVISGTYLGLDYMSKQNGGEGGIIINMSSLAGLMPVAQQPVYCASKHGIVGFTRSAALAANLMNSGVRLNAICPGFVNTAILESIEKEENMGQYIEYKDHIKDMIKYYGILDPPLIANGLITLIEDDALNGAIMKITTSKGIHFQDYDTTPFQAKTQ
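NADH formation kinetics: reaction with 30 uM PGE2 and 1 mM NAD+ (final), 20 nM enzyme, Tris-HCl pH 8 with Tween 20, after 15 min compound preincubation at room temperature. Fluorescence change, last versus first of five reads.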
ALDH1A1 block: qHTS Assay for Inhibitors of Aldehyde Dehydrogenase 1 (ALDH1A1); AID 1030, 2008; Potency, µM (highest dose often 75.3 µM), inactives show at the top dose activity, negative = inhibition, actives largely listed as inhibitors; Purified ALDH1A1, NADH fluorescence, propionaldehyde substrate; hit rate 7.3% among 220,000; Aldehyde dehydrogenase 1A1 (Homo sapiens), P00352;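 further: potency means the concentration at half of the fitted maximal effect; plate controls were no enzyme wells and a reference inhibitor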
Target sequence (P00352 whole entry, looked up): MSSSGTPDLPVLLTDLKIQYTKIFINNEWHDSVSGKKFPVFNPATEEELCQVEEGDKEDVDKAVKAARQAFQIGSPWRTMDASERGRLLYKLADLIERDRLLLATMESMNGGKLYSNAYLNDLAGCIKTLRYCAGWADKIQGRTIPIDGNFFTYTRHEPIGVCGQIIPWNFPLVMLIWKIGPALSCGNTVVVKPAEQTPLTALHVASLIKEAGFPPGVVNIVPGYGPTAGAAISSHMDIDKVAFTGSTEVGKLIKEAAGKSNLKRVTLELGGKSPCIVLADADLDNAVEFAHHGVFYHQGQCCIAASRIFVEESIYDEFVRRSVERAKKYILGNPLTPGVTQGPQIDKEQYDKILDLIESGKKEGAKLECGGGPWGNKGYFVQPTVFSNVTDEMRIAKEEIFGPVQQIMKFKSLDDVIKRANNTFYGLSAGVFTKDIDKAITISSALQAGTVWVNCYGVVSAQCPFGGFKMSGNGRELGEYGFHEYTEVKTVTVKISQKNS
IMPase cell inh: qHTS Assay for Identifying the Cell-Membrane Permeable IMPase Inhibitors; Inositol monophosphatase 1 (Rattus norvegicus), P97697; CHO-M1 cells, IP1 accumulation, HTRF TR-FRET ratio; inhibition (IP1 accumulation), % at 46.1 µM; 120,000 tested, under 10 active; active means well fitted curve in the direction sought with a large enough effect in the signal ratio, not every such curve was filed as active; inconclusive means small, poorly fitted or top-dose-only effect, or a change in a side signal; inactive means no such curve, though single readings can be large or run the other way; the % refers to the signal ratio;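 further: cells stimulated with carbachol in lithium chloride buffer; plate controls were DMSO basal wells for no effect and reference inhibitor wells for full effect; higher means more IMPase inhibition seen as more IP1 and lower FRET ratio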
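Seeded CHO-M1 cells were dosed with compound at up to 46 uM, stimulated with carbachol for 30 min, then lysed in IP-One detection reagents. Higher IP1 lowers the TR-FRET signal.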
ALOX12 inhib: qHTS Assay for Inhibitors of 12-hLO (12-human lipoxygenase). hit rate 0.12% among 150,000. purified 12-hLO, xylenol orange hydroperoxide absorbance. Polyunsaturated fatty acid lipoxygenase ALOX12 (Homo sapiens), P18054. Potency, µM (top dose mostly 57.1 µM), for the others: at the top dose activity change, negative = inhibition, actives largely listed as inhibitors. AID 1452, 2008; active means well fitted curve in the direction sought with a large enough effect; inconclusive means small, poorly fitted or top-dose-only effect, or another doubt; inactive means no such curve, though single readings can be large; an effect the other way counts as inactive or inconclusive; further: potency means the concentration at half of the fitted maximal effect; nearly all actives have a fitted effect of over 55% in size
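150 nM 12hLO, 25 mM Hepes pH 7.0 + 0.01% Triton X-100; cpd preinc 15 min RT; 40 uM arachidonic acid, 30 min RT; Fe-XO 30 min; A573/A405 ratio as read-out.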
PNC inhibitor: High Content Assay for Compounds that inhibit the Assembly of the Perinucleolar Compartment. PC3M PTB-GFP, PNC prevalence imaging, 16 h; stronger effect = lower value. activity change (PNC), negative = inhibition, % at 10 µM. hit rate 3.1% among 140,000. AID 2417, 2010;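 active means readout at or below -70, meaning at least 70% loss of cells showing the perinucleolar compartment, a nuclear body marking cancer cells; inconclusive means readout between -30 and a set limit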;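 further: plate controls were DMSO wells for no effect and camptothecin positive control wells for full effect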
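PC3M cells stably expressing PTB-GFP, 750–1000 cells/well, treated 16 h at 37 °C with compound (23 nl of library stock), in duplicate. After paraformaldehyde fixation and Hoechst stain, imaged at 20x; PNC prevalence scored by image analysis.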
* = called active by the depositor; ? = inconclusive; · = not tested or not shown; [ ] = remark or other dose. Unless noted, the call rests on the fitted dose curve; in most records, active means well fitted inhibition curve with a large enough effect (not every such curve was filed as active); inconclusive means small, poorly fitted or top-dose-only effect, or another doubt; inactive means no such curve, though single readings can be large or run the other way. Unless noted, on the % scale 0 is the no-effect control and ±100 the full control effect.

SMILES	IMPase Li inh	HPGD block	ALDH1A1 block	IMPase cell inh	ALOX12 inhib	PNC inhibitor
CCOC(=O)c1ccoc1CSCc1ccc(C(=O)OC)o1	28%[38.3 µM]	-18%	25µM*	19	-7%	?
O=C(c1cc(-c2ccc(Cl)c(Cl)c2)on1)N1CCCCC1	0%[38.3 µM]	2.8µM*	8.9µM*	8	-10%	22
Cc1cc(C)cc(OCc2ccc(C(=O)Nc3ccccc3F)o2)c1	·	·	·	-4	·	·
CCc1cc2c(=O)n(Cc3ccco3)c(SCC(=O)N3CCCc4ccccc43)nc2s1	13%[38.3 µM]	-26%	4.5µM*	9	?	17
CCC1(C)Cc2c(sc3nc(SC)n(-c4ccc(C)cc4)c(=O)c23)CO1 (stereo unspecified)	·	·	·	-5	·	·
CCCNC(=S)N1CCN(C(c2ccccc2)c2ccccc2)CC1	13%	-11%	?	·	3%	32
CC(C)CNC(=O)c1ccc(Cl)c(N)c1	-1%	-25%	6%	·	3%	-9
CCC(c1nnnn1Cc1ccco1)N(Cc1ccccc1OC)Cc1cc2cc(C)ccc2[nH]c1=O (stereo unspecified)	1%[38.3 µM]	-14%	?	3	-15%	28
Cc1ccc(S(=O)(=O)c2nc(C)c3c(n2)CCC3)cc1	0%	-14%	?	-1	-2%	-28
C/C(N)=C(/C#N)C(=O)CSc1nc2scc(-c3ccc(F)cc3)c2c(=O)n1C	7%	·	16µM*	·	·	·
O=C(NN=C1C2CC3CC(C2)CC1C3)c1cccs1	4%[38.3 µM]	-8%	20µM*	1	7%	?
COc1ccc(-n2c(C)cc(C3=NNC(=NC4CC4)SC3)c2C)cc1	3%	·	?	·	·	·
COc1ccc(C(=O)Nc2cc(OC)ccc2OC)cc1	2%[38.3 µM]	-12%	1%	6	-8%	11
CCC1=C(OC(=O)N(CC)CC)N2C(=O)OC(=NCCOC)[C@]2(C)[C@H]2C1=CC[C@H]1C(=O)N(C)C(=O)[C@H]12	2%	-9%	-10%	·	0%	·
CC(C)=NOCc1cccc(-c2cc(-c3ccccc3)no2)c1	·	·	2%[13.5 µM]	·	·	·
COC(=O)c1c(CSc2ccc(Cl)cc2)noc1C(=O)NCc1ccco1	19%[38.3 µM]	22µM*	?	5	-18%	0
O=c1[nH]ncc2ccccc12	-14%	-7%	?	·	-1%	·
Cc1ccc2nc(-c3ccccc3O)c(Nc3ccc4c(c3)OCCO4)n2c1	-6%	?	?	·	0%	-113*
Cc1ccc(-c2nc(NC(=O)CSc3nnnn3-c3ccccc3)ns2)cc1	10µM*	?	?	?	-9%	?
CC(C)(C)N1C(=O)[C@H]2[C@H]3[C@H](O)[C@H](O)C/C(=N/NC(=O)OCc4ccccc4)[C@@H]3CC[C@@H]2C1=O	·	·	-8%[13.5 µM]	·	·	·
CCCCOc1cccc(C(=O)NC(=S)Nc2cccc(C(F)(F)F)c2)c1	3%	-21%	8.9µM*	·	-2%	14
O=C(C1=C(O)C(=O)N(CCc2ccccc2)C1c1ccncc1)c1cc2ccccc2o1 (stereo unspecified)	4.5µM*	·	19µM*	·	·	·
Cn1nc(OCC(N)=O)ccc1=O	0%	-12%	3%	-7	3%	-100*
COc1cc(NC(=S)NCc2ccco2)cc(OC)c1OC	2%	16µM*	?	-1	-7%	?
O=C(Nc1nccs1)c1cc2sccc2n1Cc1ccc(F)cc1	?	?	?	-12	-1%	40
SMILES	IMPase Li inh	HPGD block	ALDH1A1 block	IMPase cell inh	ALOX12 inhib	PNC inhibitor
COc1cc(C(=O)OCC(=O)N(C)Cc2ccccc2)cc(OC)c1OC	7%	-12%	2%	14	-4%	-100*
COc1cc(OC)c(Nc2nc3ccc(C(=O)c4ccccc4)cc3n3c(C)nnc23)cc1Cl	·	·	·	4	·	·
O=C(O)c1cc(=O)c2c(Cl)cc(Cl)cc2[nH]1	?	28µM*	-1%	?	-5%	·
COc1ccccc1S(=O)(=O)Nc1ccc(-c2nnc3n2CCCCC3)cc1	-2%[38.3 µM]	32µM*	?	2	-2%	54
O=C(O)c1ccncc1.O=C(O)c1ccncc1.[NH2-].[NH2-].[Pt]	3%	0%	20%[13.5 µM]	·	1%[11.4 µM]	·
CC(=O)c1ccc(-n2c(CCC(=O)O)ccc2-c2cccs2)cc1	9%[38.3 µM]	-18%	3.5µM*	-3	-21%	?
O=S(=O)(c1ccc(F)cc1)N(CC(O)Cn1c2ccccc2c2ccccc21)c1ccccc1 (stereo unspecified)	·	·	·	11	·	·
CC(=O)c1cc(CN2C(=O)CCC2=O)cs1	-1%[38.3 µM]	-8%	9%	1	3%	?
CCCc1cc(=O)oc2cc(C)cc(O)c12	1%[38.3 µM]	-15%	8.9µM*	-24	-7%	9
COC(=O)c1ccc(Cl)cc1NC(=O)/C=C/c1ccc(C)o1	2%	?	20µM*	·	-1%	-124*
O=C(c1ccc(Br)cc1)N1CCCC1	-11%[38.3 µM]	7.9µM*	-7%	-6	2%	19
O=C(NCC1CCCO1)NC1CCCCC1 (stereo unspecified)	0%	28µM*	11%	?	0%	?
Cc1cc(C(F)F)n2nc(C(=O)Nc3cc(Cl)ccc3C)nc2n1	·	·	·	1	·	·
c1ccc(CCNc2nc(-c3cccnc3)cs2)cc1	16%	-15%	?	9	6%	?
CC1(C)N=C(N)N=C(N)N1c1cccc(OCc2cccc(N)c2)c1	4%	-2%	6%[13.5 µM]	·	-2%[11.4 µM]	·
COc1ccc(C(=O)OC(C)C(=O)Nc2cc(C(F)(F)F)ccc2Cl)c(OC)c1OC (stereo unspecified)	13%	25µM*	10%	5	-2%	-11
CCN(CC)CCNc1nc(-c2ccc(OC)cc2)c(-c2ccc(OC)cc2)s1	·	·	-13%	·	·	·
O=S(=O)(c1ccccc1)c1nc(-c2ccco2)oc1N1CCCCCC1	17%[38.3 µM]	?	0.2µM*	4	-4%	13
COc1ccc(OCC(=O)Nc2ccccc2Cl)cc1	2%	·	-8%	·	·	·
COC(=O)C1=C(C)NC(C)=C(C(=O)OC)C1c1ccc(-c2cc(Cl)ccc2Cl)o1	7%	-25%	?	-1	-4%	-5
COc1cc(C(c2c(C)[nH][nH]c2=O)c2c(C)[nH][nH]c2=O)ccc1OS(=O)(=O)c1ccc(C)cc1	21%[38.3 µM]	-5%	-5%	3	-5%	-22
O=C(COC(=O)c1ccc2c(c1Cl)C(=O)c1ccccc1C2=O)NC1CC1	7%	7.9µM*	?	·	0%	-26
COc1ccc(C(=O)NNC(=O)Cc2ccc([N+](=O)[O-])cc2)cc1	12%	-8%	?	·	-3%	-2
